PubChem BioAssay AID624330 (Southern Research Specialized Biocontainment Screening …, 2012)
The whole screen tested about 340,000 compounds, of which about 2,100 (0.62%) were called active.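 The calls were made as follows: active = first-screen hits whose inhibition reached a set limit at any dose in the follow-up dose series; inconclusive = inhibition above the set first-screen limit but never retested; inactive = the rest.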 Not all results are given here. Measured potencies and affinities stand elsewhere.

target: Rac GTPase-activating protein 1 (Homo sapiens) (UniProt Q9H0H5); assay: MgcRacGAP GTPase-activating activity inhibitors, confirmation, biochemical, ADP Hunter fluorescence, primary and confirmatory (AID 624330); conditions: MgcRacGAP-stimulated Rac1 GTP hydrolysis, at 30 µM, stronger effect = higher value, GST-tagged Rac1 F28L mutant substrate;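 also: fluorescence reports GDP produced by GAP-driven GTP hydrolysis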
Sequence (Q9H0H5 whole entry, looked up): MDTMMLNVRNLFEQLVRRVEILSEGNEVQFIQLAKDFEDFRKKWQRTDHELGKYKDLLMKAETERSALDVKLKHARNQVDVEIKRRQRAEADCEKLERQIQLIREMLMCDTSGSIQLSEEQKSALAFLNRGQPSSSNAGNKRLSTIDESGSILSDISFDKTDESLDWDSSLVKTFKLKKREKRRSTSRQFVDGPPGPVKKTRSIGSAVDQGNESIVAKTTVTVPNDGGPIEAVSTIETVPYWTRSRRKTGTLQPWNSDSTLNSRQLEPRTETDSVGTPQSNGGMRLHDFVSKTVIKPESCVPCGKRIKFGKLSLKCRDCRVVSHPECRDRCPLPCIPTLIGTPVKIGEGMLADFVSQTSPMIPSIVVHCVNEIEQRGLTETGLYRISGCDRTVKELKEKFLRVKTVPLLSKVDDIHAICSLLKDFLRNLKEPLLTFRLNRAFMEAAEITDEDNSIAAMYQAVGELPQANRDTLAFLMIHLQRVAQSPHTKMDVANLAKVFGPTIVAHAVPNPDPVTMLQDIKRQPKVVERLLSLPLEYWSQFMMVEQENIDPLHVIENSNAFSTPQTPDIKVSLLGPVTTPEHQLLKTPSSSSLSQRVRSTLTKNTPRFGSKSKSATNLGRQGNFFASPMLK

inhibition, inactive:
CC(C)C(=O)Nc1cc(S(=O)(=O)Nc2cccc(Cl)c2)ccc1Cl 12.6%, CCCCc1c(C)c(C#N)c2nc3ccccc3n2c1Nc1c(C)n(C)n(-c2ccccc2)c1=O 8.78%, COc1cccc(/C=C/C(=O)OCC(=O)Nc2ccc3c(c2)OCO3)c1 13%, COc1ccc(/C=C/C(=O)OCC(=O)Nc2ccc3c(c2)OCO3)cc1 10.3%, COc1cccc(/C=C/C(=O)OCC(=O)Nc2ccc3c(c2)OCCO3)c1 14.2%, COc1cc(/C=C/C(=O)OCC(=O)Nc2ccc3c(c2)OCCO3)ccc1OCC#N 5.37%, CCOC(=O)CC1C(=O)NCCN1C(=S)NC(=O)c1ccccc1OC (stereo unspecified) 3.14%, CCN(CC(=O)Nc1ccc(NC(C)=O)cc1)C(=O)c1cn(-c2ccccc2)nc1-c1cccs1 7.68%, COc1ccc(C)cc1NC(=O)NC1CC(=O)N(c2ccc3c(c2)OCCO3)C1 (stereo unspecified) 10.3%, CC(/C=C/c1ccccc1)=N/O 4.32%, CCOc1ccc(/C=C\C(C)=N\O)cc1 8.33%, COc1ccc(Cl)cc1C(=O)NCCN1CCOCC1 3.67%, Cc1cccc(NS(=O)(=O)c2ccc(C)c(C(=O)NCC(c3ccco3)N3CCCCC3)c2)c1 (stereo unspecified) 4.69%, C=CC(=O)N1c2ccccc2Sc2ccc(NC(=O)OCC)cc21 6.2%, COc1ccc(/C(C)=N/Nc2ccc(C(=O)O)cc2)cc1OC -0.19%, COC(=O)c1ccc2c(c1)NC(=O)c1ccccc1S2 8.59%, CCOC(=O)Nc1ccc2c(c1)N(C(=O)CN(C)C)c1ccccc1S2 -22.2%, C/C(=N\NC(=O)c1ccccc1F)c1cccc(NC(=O)c2ccccc2)c1 4.16%, C/C(=N\NC(=O)c1ccccc1F)c1cccc(NC(=O)c2ccc(C)cc2)c1 5.2%, CC(=O)c1ccc2c(c1)N(C)c1ccccc1S2 18.2%, C/C(=N\Nc1ccc(C(=O)O)cc1)c1ccc(Br)cc1 14%, Cc1ccc(CN2[C@@H](Cc3ccccc3)C(=O)CS2(=O)=O)cc1 3.43%, O=C(NNC(=O)c1n[nH]c2ccccc12)c1ccccc1 4.79%, CN1CCN(c2cc(C(F)(F)F)nc(-c3ccccn3)n2)CC1 1.81%, C=CCn1c(SCc2ccc(C(=O)OC)cc2)nnc1-c1sc(N)nc1C 3.61%, COc1ccccc1CCNC(=O)NC1CCCCC1 3.38%, Cc1ccccc1N(CC(=O)NCCc1ccccc1)C(=O)c1ccc(N2CCCC2)nc1 -2.74%, COc1cccc(OC)c1C(=O)NC(=S)NCc1cccnc1 6.24%, CCC1CCCCN1C(=O)COc1ccc2c(c1)OCO2 (stereo unspecified) 2.24%, Cc1ccc(C(=O)c2c3ccc([N+](=O)[O-])cc3[n+]([O-])n2CCCN)cc1 8.83%, CC(=O)Nc1cccc(/C(C)=N/NC(=O)c2ccc(O)cc2)c1 0.87%, C/C(=N\NC(=O)c1ccc(O)cc1)c1cccc(NC(=O)c2ccc(Cl)cc2)c1 8.52%, Cc1cccc(C(=O)Nc2cccc(C(=O)N3CCOCC3)c2)c1 -5.11%, COCCNC(=S)Nc1cc2oc3ccccc3c2cc1OC 17.8%, COCCNC(=S)Nc1cc(OC)c(NC(=O)c2ccco2)cc1OC 3.43%, CC(=O)N1CCc2c(sc(NC(=O)Cc3ccc(C)cc3C)c2C#N)C1 -2.35%, COc1ccc(/C=N/NC(=O)c2nc(-c3ccccc3)n(-c3ccccc3)n2)cc1OC 6.46%, Cc1nn(-c2ccccc2)c(C)c1-c1cc(C(=O)N/N=C/c2ccc(O)cc2)[nH]n1 19.3%, Cc1cccc(-n2cnc(C(=O)N/N=C/c3ccccc3)c2)n1 6.69%, COc1ccc(/C=N/NC(=O)c2nc(-c3ccccc3)cc(-c3ccccc3)n2)cc1OC 11.2%, COc1ccc(/C=N/NC(=O)c2nc(-c3ccccc3)n(-c3ccccc3)n2)cc1 -5.29%, Cc1cccc(-n2cnc(C(=O)N/N=C\c3ccc(Br)cc3)c2)n1 12.1%, COc1ccc(/C=N/NC(=O)c2nc(-c3ccccc3)cc(-c3ccccc3)n2)cc1O 24.5%, Cc1cc(C(=O)N/N=C/c2c(C)nn(-c3ccccc3)c2C)n[nH]1 -3.78%, O=C1CCC2(CC1)NC(=O)N(c1ccccc1)N2 -10.2%, O=C1CNC(=S)N1CCOc1ccccc1 -1.2%, COc1ccc(S(=O)(=O)Nc2cc(C(=O)NCCC(C)C)ccc2N2CCOCC2)cc1 -3.38%, CCOc1ccc(-c2cc(C(=O)N3CCCC3)c3ccccc3n2)cc1 1.87%, CCOC(=O)COc1ccccc1-c1ccno1 5.09%, COc1ccc(S(=O)(=O)Cc2ccc(C(=O)NCC(OC)OC)o2)cc1 5.28%, CCC1C(=O)NCCN1C(=O)c1cc(COc2cc(C)ccc2C)on1 (stereo unspecified) 13.8%, O=C(NCc1cccnc1)c1ccccn1 3.14%, O=C(Nc1cnccn1)Nc1ccc(Cl)cc1Cl -2.37%, O=C(CCc1c[nH]c2ccccc12)NCCc1ccccc1 7.24%, O=C(CCc1c[nH]c2ccccc12)NCCc1ccc(Cl)cc1 6.06%, Cc1ccc(NC(=O)C(OC(=O)c2cnc(C)cn2)c2ccccc2)c([N+](=O)[O-])c1 (stereo unspecified) 4.33%, O=C(COc1ccc2cc(Br)ccc2c1)N1CCCC1 8.08%, CCOc1ccc(-c2n[nH]c(C)c2Oc2ccc(OC)cc2)c(O)c1 11%, Cc1[nH]nc(-c2ccc(O)c(C)c2O)c1Oc1ccccc1 18.4%, COc1ccc(-c2[nH]ncc2-c2csc(C)n2)c(O)c1 13.3%, CCCOC(=O)c1ccc(Oc2c(-c3ccc(O)cc3O)n[nH]c2C)cc1 19.3%, O=S(=O)(N/N=C\c1ccccc1O)c1ccc(Cl)cc1 6.73%, O=C1CC(C(=O)Nc2ccc(Cl)cc2)S/C(=N\N=C\c2ccco2)N1 (stereo unspecified) 10.6%, COc1ccc(Nc2ccnc3ccccc23)cc1 3.59%, c1ccc(CCNc2ccnc3cc4ccccc4cc23)cc1 13.8%, COCCN1C(=O)N(c2ccccc2)C(=O)C1CC(=O)Nc1cc(OC)cc(OC)c1 (stereo unspecified) -13.2%, COC(=O)C(Cc1cncn1COCc1ccccc1)NC(=O)OC(C)(C)C (stereo unspecified) 4.31%, Cc1ccc2[nH]c3c(N4CCN(Cc5ccccc5)CC4)ncnc3c2c1 22.2%, c1ccc(CN2CCN(c3ncnc4c3[nH]c3ccccc34)CC2)cc1 20.2%, O=C(CCCc1ccccc1)Nc1ccnn1C1CCN(Cc2ccccc2F)CC1 7.8%, Cc1occc1C(=O)NNC(=O)C1CCCC1 0.63%, CNC(=O)NC(=O)C(C)N1CCN(C/C=C/c2ccccc2)CC1 (stereo unspecified) -5.37%, COc1ccc(CN2CCN(C)CC2)cc1OCc1ccccc1 8.63%, COc1ccc(CN2CCC(Cc3ccccc3)CC2)cc1OC 29.4%, COc1ccc(N2CCN(C(C)C(=O)N(C)Cc3ccccc3)CC2)cc1 (stereo unspecified) 11%, COc1cccc(CN2CCSCC2)c1 16.8%, COc1cc(OC)cc(C(=O)N2CCN(Cc3cccc(F)c3)CC2)c1 27.4%, COc1ccc(CN2CCN(C(=O)c3cccc4ccccc34)CC2)cc1OC 30.3%, COc1ccc(CN2CCOCC2)cc1OC 11.6%, O=C(CN(c1ccccn1)S(=O)(=O)c1ccccc1)N/N=C/c1cccc([N+](=O)[O-])c1 6.03%, CC(NC(=O)C1CCN(c2nnc(N3CCCC3=O)s2)CC1)c1ccccc1 (stereo unspecified) 1.18%, Cc1nn(-c2cc(C(F)(F)F)ccc2Cl)c2nc(C(F)(F)F)[nH]c(=O)c12 6.22%, CCN1C(=O)CC(N2CCN(c3cccc(OC)c3)CC2)C1=O (stereo unspecified) 7.87%, COc1cc(CN2CCN(Cc3ccc([N+](=O)[O-])cc3)CC2)c([N+](=O)[O-])cc1OC 28.4%, COc1ccc(CN2CCN(C(C)C(=O)N3CCc4ccccc43)CC2)cc1OC (stereo unspecified) 7.8%, COc1ccc(CN2CCN(c3ncccn3)CC2)c(OC)c1 9.88%, COc1cc(CN2CCN(Cc3ccc(C)cc3)CC2)c([N+](=O)[O-])cc1OC 31.1%, COc1ccc(CN2CCN(c3ccccc3OC)CC2)c(OC)c1 25.9%, COc1ccc(CN2CCN(S(=O)(=O)c3ccc(F)cc3)CC2)cc1OC 19.8%, COc1cc(OC)c(OC)cc1CN1CCN(Cc2cccc(F)c2)CC1 9.82%, CC(C(=O)N(C)Cc1cccc(F)c1)N1CCN(S(=O)(=O)c2ccc3c(c2)OCCCO3)CC1 (stereo unspecified) 4.74%, CC(NCC(c1ccco1)N1CCCCC1)C(=O)NC1CCCC1 (stereo unspecified) 6.01%, Cc1[nH]ccc(=O)c1OCc1ccc(Cl)cc1 8.17%, CCCSc1nnc2c(n1)OC(c1cccn1C)N(C(C)=O)c1ccccc1-2 (stereo unspecified) 7.61%, Cc1cccc(NC(=O)Nc2cnccn2)c1C 7.34%, COc1cc(C(=O)NC2CCCC2)c(Br)c(OC)c1OC 11.2%
